In PubChem BioAssay (Tox21):
Several values for one entry are separate records, joined by “and”; a condition that tells them apart may be missing. Equal values may be shown once. Records with an inconclusive call do not appear. Activity calls are given as the source filed them. Unless noted, the call rests on the fitted dose curve; in most records, active means well fitted curve in the direction sought with a large enough effect in the repeat runs; inconclusive means weak or mixed curves; inactive means no such curve, though single readings can be large; an effect the other way counts as inactive or inconclusive.

How the values were obtained:
[1] = qHTS assay for small molecule agonists of the p53 signaling pathway (AID 651631; calls by dose curve; further: nearly all actives have a fitted effect of over 15% in size; further: potency means the concentration at half of the fitted maximal effect)
Method in brief: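 We treat p53RE-bla HCT-116 cells with compounds for 16 h at 37 °C, add LiveBLAzer B/G FRET substrate for 2 h at room temperature, and measure fluorescence intensity.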

[2] = qHTS assay for small molecule agonists of the p53 signaling pathway - cell viability (AID 651633; calls by dose curve;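 further: p53RE-bla HCT reporter cells with a stable beta-lactamase p53 reporter; series mostly up to about 83 µM; nearly all actives have a fitted effect of over 30% in size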)
Method in brief: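 Viability counter-read: CellTiter-Glo luminescence (30 min, room temperature) in the same p53RE-bla plates. These plates had been exposed to compounds for 16 h at 37 C.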

[3] = qHTS assay for small molecules that induce genotoxicity in human embryonic kidney cells expressing luciferase-tagged ATAD5 - cell viability (AID 651634; calls by dose curve; further: nearly all actives have a fitted effect of over 25% in size)
Method in brief: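 Cytotoxicity counter-readout: after 15.5 hr compound treatment at 37C, live-cell protease activity in ATAD5-luciferase HEK293T cells measured by CellTiter-Fluor fluorescence, 30 min development at 37C.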

[4] = qHTS assay for small molecule disruptors of the mitochondrial membrane potential - cell viability (AID 720634; calls by dose curve;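 further: human HepG2 liver cancer cells; series mostly up to about 83 µM; nearly all actives have a fitted effect of over 20% in size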)
Method in brief: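 Cytotoxicity was quantified from ATP content by CellTiter-Glo luminescence in the same wells as the MMP dye read-out. HepG2 (2,000 cells/well) were plated overnight and exposed to compounds for 1 hr at 37 C.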

[5] = qHTS assay for small molecule disruptors of the mitochondrial membrane potential (AID 720635); further: potency means the concentration at half of the fitted maximal effect
Method in brief: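 Mitochondrial membrane potential tracked with Mito-MPS dye, red aggregates (ex 540/em 590 nm) against green monomers (ex 490/em 535 nm). Compound treatment 1 hr at 37C, dye 30 min in HepG2.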

[6] = qHTS assay to test for compound auto fluorescence at 590 nm (red) in HepG2 cells (AID 720674)
Method in brief: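 1 hr compound incubation on HepG2 cells, 37 C, 5% CO2; plate read ex 540 nm / em 590 nm; intensities reported as Rose Bengal sodium equivalents.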

[7] = qHTS assay to test for compound auto fluorescence at 535 nm (green) in HepG2 cells (AID 720675)
[8] = qHTS assay to test for compound auto fluorescence at 460 nm (blue) in HEK293 cells (AID 720678)
Method in brief: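 Measured: blue fluorescence (Ex 405/Em 460 nm) of compound-treated HEK293 cells, incubated overnight at 37C with 5% CO2 and scaled to triamterene equivalents.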

[9] = qHTS assay to test for compound auto fluorescence at 590 nm (red) in HEK293 cells (AID 720679)
Method in brief: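 Using HEK293 cells at 2,000 per well, the screen added 23 nL of each compound after cell attachment and incubated overnight (37C, 5% CO2). The plate reader then captured red-label fluorescence, Ex/Em 540/590nm.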

[10] = qHTS assay to test for compound auto fluorescence at 535 nm (green) in HEK293 cells (AID 720680)
[11] = qHTS assay to test for compound auto fluorescence at 460 nm (blue) in HEK293 cell free culture (AID 720681)
Method in brief: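 Blue fluorescence (Ex 405/Em 460 nm, triamterene-equivalent) was read immediately after pin transfer of compound or DMSO into medium (DMEM, 10% FBS) without cells.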

[12] = qHTS assay to test for compound auto fluorescence at 535 nm (green) in HEK293 cell free culture (AID 720682)
Method in brief: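 Green-channel intensity (Ex/Em 485/535 nm) was recorded from compound-treated wells containing only DMEM with 10% FBS. Fluorescein provided the equivalency standard.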

[13] = qHTS assay to test for compound auto fluorescence at 590 nm (red) in HEK293 cell free culture (AID 720683)
Method in brief: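 Red-channel autofluorescence of compounds in culture medium (DMEM, 10% FBS), no cells, measured at 540/590 nm. Rose Bengal sodium is the reference fluorophore for equivalence.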

[14] = qHTS assay to test for compound auto fluorescence at 590 nm (red) in HepG2 cell free culture (AID 720684)
Method in brief: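 Cell-free; medium MEM + 10% FBS; compound or DMSO added by pintool; read Ex 540/Em 590 nm; Rose Bengal sodium as red reference fluorophore.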

[15] = qHTS assay to test for compound auto fluorescence at 535 nm (green) in HepG2 cell free culture (AID 720686)
[16] = qHTS assay to test for compound auto fluorescence at 460 nm (blue) in HepG2 cells (AID 720687)
Method in brief: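 Blue-channel autofluorescence (Ex/Em 405/460 nm, triamterene-equivalent) was measured after 1 hr compound exposure at 37 C, 5% CO2. Cells were HepG2, plated overnight at 37 C in MEM plus 10% FBS.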

[17] = qHTS assay to test for compound auto fluorescence at 460 nm (blue) in HepG2 cell free culture (AID 720685)
Method in brief: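 Cell-free plates of MEM plus 10% FBS received 23 nL compound or DMSO vehicle; blue-channel (405/460 nm) intensity scored against triamterene as reference fluorophore.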

[18] = biological target: Glucocorticoid receptor (Homo sapiens) (UniProt P04150); test: qHTS assay to identify small molecule antagonists of the glucocorticoid receptor (GR) signaling pathway (AID 720692; active means well fitted inhibition curve with a large enough effect in the signal ratio in the repeat runs, not every such curve was filed as active; the % refers to the signal ratio; further: potency means the concentration at half of the fitted maximal effect)
Sequence of Glucocorticoid receptor (Homo sapiens) (P04150 whole entry, looked up): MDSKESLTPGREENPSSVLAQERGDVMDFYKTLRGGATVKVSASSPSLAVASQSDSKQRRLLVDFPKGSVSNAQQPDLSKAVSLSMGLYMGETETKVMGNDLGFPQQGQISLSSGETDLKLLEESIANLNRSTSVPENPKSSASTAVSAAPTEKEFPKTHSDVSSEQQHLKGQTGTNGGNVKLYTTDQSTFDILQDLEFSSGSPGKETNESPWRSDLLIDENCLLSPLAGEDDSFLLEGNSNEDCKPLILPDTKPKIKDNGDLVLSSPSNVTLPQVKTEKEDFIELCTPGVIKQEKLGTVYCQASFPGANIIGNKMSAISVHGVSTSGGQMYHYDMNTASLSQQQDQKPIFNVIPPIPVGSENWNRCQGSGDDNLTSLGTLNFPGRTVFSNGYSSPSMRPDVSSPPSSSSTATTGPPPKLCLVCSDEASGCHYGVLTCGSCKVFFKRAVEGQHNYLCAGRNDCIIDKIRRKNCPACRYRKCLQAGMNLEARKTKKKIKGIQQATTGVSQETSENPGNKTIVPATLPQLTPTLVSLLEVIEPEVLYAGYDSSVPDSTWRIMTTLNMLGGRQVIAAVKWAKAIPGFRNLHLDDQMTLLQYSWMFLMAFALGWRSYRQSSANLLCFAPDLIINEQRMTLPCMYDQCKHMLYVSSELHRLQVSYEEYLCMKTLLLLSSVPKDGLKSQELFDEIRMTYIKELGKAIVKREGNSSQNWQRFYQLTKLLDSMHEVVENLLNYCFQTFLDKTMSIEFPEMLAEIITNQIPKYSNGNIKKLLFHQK
Method in brief: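 Inhibition of dexamethasone-driven (5 nM final) beta-lactamase expression was measured in GRE-reporter HeLa cells over 18 h at 37C. Fluorescence was read after 2 h with the B/G FRET substrate at room temperature.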

[19] = qHTS assay for small molecules that induce genotoxicity in human embryonic kidney cells expressing luciferase-tagged ATAD5 (AID 651632); further: nearly all actives have a fitted effect of over 15% in size
Method in brief: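 A rise in luciferase signal from ATAD5-tagged HEK293T cells marks genetic stress. Cells were exposed to compounds for 16 hr at 37C, 5% CO2, then luciferase was quantified after a 30 min room-temperature incubation with Amplite.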

[20] = biological target: Glucocorticoid receptor (Homo sapiens) (UniProt P04150); test: qHTS assay to identify small molecule agonists of the glucocorticoid receptor (GR) signaling pathway (AID 720691; active means well fitted activation curve with a large enough effect in the signal ratio in the repeat runs, not every such curve was filed as active; the % refers to the signal ratio; further: potency means the concentration at half of the fitted maximal effect)
Method in brief: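 Agonist-mode qHTS in HeLa cells stably expressing a glucocorticoid-response-element beta-lactamase reporter. Fluorescence intensity read with FRET substrate (2 h, room temperature) after 18 h compound treatment at 37 C.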

Measured: Potency

CCCCCC1C(=O)CCC1CC(=O)OC (centres undefined)
inactive: [1] | [2] | [3] | [4] | [5] | [6] | [7] | [8] | [9] | [10] | [11] | [12] | [13] | [14] | [15] | [16]

C1COCCN1
inactive: [1] | [2] | [3] | [4] | [6] | [7] | [8] | [10] | [11] | [12] | [13] | [14] | [15] | [16]

COc1ccc(C(=O)c2ccccc2O)c(O)c1
inactive: [1] | [2] | [3] | [6] | [7] | [8] | [10] | [11] | [12] | [13] | [14] | [17] | [15] | [16] | [18]

CNC[C@H](O)c1ccc(O)c(O)c1
inactive: [1] | [2] | [3] | [4] | [5] | [6] | [7] | [8] | [10] | [11] | [12] | [13] | [14] | [15] | [16]

O=C(CCCN1CCC(O)(c2ccc(Cl)cc2)CC1)c1ccc(F)cc1
inactive: [1] | [2] | [4] | [6] | [7] | [8] | [9] | [10] | [11] | [12] | [13] | [14] | [15] | [16]

CC(C)[C@@H]1CC[C@@H](C)CC1=O
inactive: [1] | [2] | [3] | [6] | [7] | [8] | [9] | [10] | [11] | [12] | [13] | [14] | [17] | [15] | [16]

c1ccc2c(c1)[nH]c1ccccc12
inactive: [1] | [2] | [3] | [6] | [7] | [8] | [9] | [10] | [11] | [12] | [13] | [14] | [15] | [16] | [18]

CC(=O)[C@@]1(O)CC[C@H]2[C@@H]3C[C@H](C)C4=CC(=O)C=C[C@]4(C)[C@@]3(F)[C@@H](O)C[C@@]21C
inactive: [1] | [2] | [4] | [6] | [7] | [8] | [9] | [10] | [11] | [12] | [13] | [14] | [17] | [15] | [16]

C[C@]12CC[C@@H]3c4ccc(O)cc4CC[C@H]3[C@@H]1CC[C@H]2O
inactive: [19] | [2] | [6] | [7] | [8] | [10] | [11] | [12] | [13] | [14] | [15] | [16] | [20]
active: [1] 15.6 µM and 27.3 µM | [5] 27.8 µM and 27.3 µM | [18] 6.27 µM

CCCOCCO
inactive: [1] | [2] | [3] | [4] | [5] | [6] | [7] | [8] | [9] | [10] | [11] | [12] | [13] | [14] | [17] | [15] | [16] | [20] | [18]

COCCOCCOCCO
inactive: [1] | [19] | [2] | [6] | [7] | [8] | [10] | [11] | [12] | [13] | [14] | [17] | [15] | [16] | [20] | [18]

C/C=C/C(=O)N(CC)c1ccccc1C
inactive: [1] | [2] | [3] | [5] | [6] | [7] | [8] | [9] | [10] | [11] | [12] | [13] | [14] | [15] | [16] | [20] | [18]

CC(C)=CCO
inactive: [1] | [2] | [4] | [6] | [7] | [8] | [9] | [10] | [11] | [12] | [13] | [14] | [15] | [16]

[Na+]
inactive: [1] | [2] | [4] | [6] | [7] | [8] | [9] | [10] | [11] | [12] | [13] | [14] | [17] | [15] | [16] | [20] | [18]

CC(C)[N+](C)(CCOC(=O)C1c2ccccc2Oc2ccccc21)C(C)C
inactive: [1] | [19] | [2] | [6] | [7] | [8] | [9] | [10] | [11] | [12] | [13] | [14] | [15] | [16] | [18]

Cc1ccc(C(C)(C)C)cc1
inactive: [1] | [19] | [2] | [5] | [6] | [7] | [8] | [10] | [11] | [12] | [13] | [14] | [17] | [15] | [16]

C[C@]12C=CC(=O)C=C1CC[C@H]1[C@@H]3C[C@@H](O)[C@](O)(C(=O)CO)[C@@]3(C)C[C@H](O)[C@@]12F
inactive: [1] | [2] | [3] | [6] | [7] | [8] | [9] | [10] | [11] | [12] | [13] | [14] | [15] | [16]
active: [20] 301 nM and 61.6 nM

C=C1C[C@H]2[C@@H]3C=C(C)C4=CC(=O)CC[C@]4(C)[C@H]3CC[C@]2(C)[C@@]1(OC(C)=O)C(C)=O
inactive: [1] | [19] | [2] | [6] | [7] | [8] | [9] | [10] | [11] | [12] | [13] | [14] | [17] | [15] | [16] | [18]
